Each structure is given as a SMILES string. Values without a mark were called inactive. Results filed as inconclusive are left out. Activity calls are given as the source filed them. Unless noted, the call rests on the fitted dose curve.

The nature of experiment [1]: Nuclear factor erythroid 2-related factor 2/antioxidant responsive element (Nrf2/ARE) small molecule agonists: luciferase reporter gene qHTS assay in human keratinocytes (AID 1919969; further: nearly all actives have a fitted effect of over 35% in size). (In general: A reporter such as luciferase makes a cellular process visible.)
In experiment [2] the target is Gonadotropin-releasing hormone receptor (Homo sapiens) (UniProt P30968). In words: Human gonadotropin-releasing hormone receptor (GnRHR) small molecule agonists, calcium flux assay in GnRHR-HEK293 cells (AID 1920063). Further: nearly all actives have a fitted effect of over 35% in size. Summed up: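 HEK293 cells stably expressing human GnRHR were plated 18 h at 37 °C, loaded with calcium dye 1 h at 37 °C, then given compound in agonist mode; fluorescence (Ex/Em 480/540) read kinetically for 3 min at 1 s intervals.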
For orientation: Calcium assays in cells follow changes in intracellular calcium, usually with a dye or a luminescent sensor.

For experiment [3], the target named is KiSS-1 receptor (Homo sapiens) (UniProt Q969F8). Briefly: Human kisspeptin (KISS1R) small molecule agonists, calcium flux assay in KISS1R-HEK293 cells (AID 1920064; active means well fitted activation curve with a large enough effect in the repeat runs). The method, boiled down: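 HEK293 cells stably expressing human KISS1R were plated 18 h at 37 °C, loaded with calcium dye for 1 h at 37 °C, then given compound by pin tool. Fluorescence (Ex/Em 480/540) was read kinetically for 3 min.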

The nature of experiment [4]: G protein-coupled receptor (GPCR) small molecule agonists, calcium flux assay: HEK293 wild type cell line counter screen (AID 1920065). Summed up:
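Cells were plated and cultured 18 h at 37 C/5% CO2, then loaded with calcium dye for 1 h at 37 C. Compounds in DMSO were pin-transferred in agonist mode, and fluorescence (Ex/Em 480/540) was read kinetically for 3 min at 1 s intervals.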

Experiment [5] in a line: p53 small molecule agonists, cell-based qHTS assay with rat liver microsomes (AID 1963578). The method, boiled down: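 Metabolic activation by rat liver microsomes and NADPH, each 0.5 mg/mL final, added right after compounds to p53RE-bla reporter cells (4,000/well, plated 5 h earlier). 16 h at 37 C, then LiveBLAzer substrate for 2 h at room temperature in the dark; fluorescence read-out.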
A general note: In qHTS, concentration-response curves come from the screen itself.

A short description of experiment [6]: p53 small molecule agonists, cell-based qHTS assay with human liver microsomes: qHTS cell viability counter screen (AID 1963579). Further: nearly all actives have a fitted effect of over 45% in size. Further: potency means the concentration at half of the fitted maximal effect. Summed up: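 Metabolic activation used human liver microsomes and NADPH, both 0.5 mg/mL final, over 16 hours at 37 C on p53RE-bla cells (4,000/well). Cytotoxicity measured by CellTiter-Glo luminescence, 30 min at room temperature.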

Experiment [7] can be described thus: p53 small molecule agonists, cell-based qHTS assay with rat liver microsomes: qHTS cell viability counter screen (AID 1963580). Further: nearly all actives have a fitted effect of over 45% in size. The method, boiled down: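 Viability is assessed in parallel with the p53 reporter read: HCT-116 p53RE-bla cells receive compounds plus rat microsomes and NADPH (0.5 mg/mL final apiece), incubate 16 h at 37 C, and then CellTiter-Glo luminescence is recorded.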

A short description of experiment [8]: p53 small molecule agonists, cell-based qHTS assay (AID 1963582; active means well fitted activation curve with a large enough effect in the signal ratio in the repeat runs, not every such curve was filed as active; the % refers to the signal ratio). The method, boiled down:
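p53RE-bla beta-lactamase reporter cells rested 5 h at 37 C/5% CO2, then received compounds in DMSO by pin transfer and were incubated 16 h at 37 C. LiveBLAzer B/G FRET substrate was loaded for 2 h at room temperature before fluorescence reading.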

Experiment [9] concerns the target 5-hydroxytryptamine receptor 2A (Homo sapiens) (UniProt P28223). In words: 5-hydroxytryptamine receptor 2A (HTR2A) small molecule antagonists, cell-based qHTS assay (AID 1963586). Further: nearly all actives have a fitted effect of over 45% in size. The method, boiled down:
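Antagonist-mode intracellular calcium assay: DOI (4 nM) added after 5 min compound pre-incubation at room temperature to dye-loaded HTR2A-CHO cells. Fluorescence followed for 3 min, sampled every second.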

The target is the same in experiment [10]. In words: 5-hydroxytryptamine receptor 2A (HTR2A) small molecule agonists, cell-based qHTS assay (AID 1963587). Further: nearly all actives have a fitted effect of over 30% in size. Further: potency means the concentration at half of the fitted maximal effect. Summed up: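 CHO cells stably expressing human HTR2A, plated 18 h, loaded with calcium dye 1 h at 37 C. Agonist mode: compounds added and intracellular calcium fluorescence recorded kinetically for 2 min at 1 sec intervals.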
Experiment [11] deals with Muscarinic acetylcholine receptor M1 (Homo sapiens) (UniProt P11229). Briefly: Cholinergic receptor muscarinic 1 (CHRM1) small molecule antagonists, cell-based qHTS assay (AID 1963588). Further: nearly all actives have a fitted effect of over 40% in size. Summed up:
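CHRM1-CHO calcium-flux assay, antagonist mode. Cells were seeded 18 h, dye-loaded 1 h at 37 C and given compound for 5 min at RT, then acetylcholine was added at 50nM. FDSS fluorescence was read 3 min; 15 concentrations, three runs.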

Experiment [12] has the same target. Briefly: Cholinergic receptor muscarinic 1 (CHRM1) small molecule agonists, cell-based qHTS assay (AID 1963589). Further: nearly all actives have a fitted effect of over 35% in size. The method, boiled down: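 CHO cells stably expressing human CHRM1, seeded 18 h at 37 C/5% CO2, dye-loaded 1 h at 37 C, then given compound in agonist mode; intracellular calcium fluorescence read kinetically at 1 s intervals. Fifteen concentrations, three independent runs.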

Experiment [13] can be described thus: cAMP Responsive Elements (CRE) small molecule agonists, cell-based qHTS assay (AID 1963590). Summed up:
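CRE-bla HEK 293T cells in DMEM with 10% dialyzed FBS, NEAA, pyruvate and 25 mM HEPES were plated 18 h at 37 C/5% CO2, then exposed to compounds in DMSO for 3 h before LiveBLAzer B/G FRET substrate addition.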

The nature of experiment [14]: cAMP Responsive Elements (CRE) small molecule antagonists, cell-based qHTS assay (AID 1963591; active means well fitted inhibition curve with a large enough effect in the signal ratio in the repeat runs, not every such curve was filed as active; the % refers to the signal ratio). Summed up:
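CRE-bla HEK293T cells were plated 18 h at 37 °C/5% CO2, pinned with compound in DMSO, then stimulated with NKH477 at 0.25 uM final for 3 h. LiveBLAzer B/G FRET substrate was added and plates incubated 2 h at room temperature.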

In experiment [15] the target is Beta-2 adrenergic receptor (Homo sapiens) (UniProt P07550). In words: Adrenergic beta2 receptor (ADRB2) small molecule antagonists, cell-based qHTS assay (AID 1963592). Further: series mostly up to about 92 µM; nearly all actives have a fitted effect of over 50% in size. Summed up: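 Cells (CHO, stable ADRB2 overexpression) incubated 18-20hr at 37C; compounds added from DMSO; agonist mix (1nM isoproterenol, 100uM IBMX, 25uM Ro-20-1724) added; 0.5hr RT; d2-cAMP and anti-cAMP-cryptate added; 1hr RT; 665/615 nm read.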

The target of experiment [16] is D(2) dopamine receptor (Homo sapiens) (UniProt P14416). In words: Dopamine D2 receptor (DRD2) small molecule agonists, cell-based qHTS assay (AID 1963594). Further: nearly all actives have a fitted effect of over 35% in size. Further: potency means the concentration at half of the fitted maximal effect. The method, boiled down:
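HEK293 cells stably expressing human DRD2, pre-treated with PDE inhibitor Ro20-1724 (0.1 mM final) and compound 10 min at room temperature, then stimulated with NKH477 (200nM […]) for 30 min. cAMP read by HTRF (665/620 nm).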

Experiment [17] shares this target. Briefly: Dopamine D2 receptor (DRD2) small molecule antagonists, cell-based qHTS assay (AID 1963595; active means well fitted inhibition curve with a large enough effect in the signal ratio in the repeat runs, with a control signal flat; the % refers to the signal ratio). Summed up: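 Human DRD2 antagonist qHTS measuring cAMP by HTRF. The cells are exposed to compound for 10 min, then to NKH477 (200 nM) and quinpirole (12 nM) for 30 min at RT, with Ro20-1724 (0.1 mM) present throughout.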
The nature of experiment [18]: p53 small molecule agonists, cell-based qHTS assay with human liver microsomes (AID 1963577).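 Further: p53 response element beta-lactamase reporter cells with liver microsomes plus NADPH.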 The method, boiled down: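 With metabolic activation: human liver microsomes (0.5 mg/mL final) plus NADPH (0.5 mg/mL final) added alongside compounds to p53RE-bla cells; 16 h 37 C exposure; beta-lactamase read by LiveBLAzer fluorescence.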
A short description of experiment [19]: p53 small molecule agonists, cell-based qHTS assay: qHTS cell viability counter screen (AID 1963581). Further: nearly all actives have a fitted effect of over 45% in size. Further: potency means the concentration at half of the fitted maximal effect. Summed up:
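p53RE-bla HCT-116 cells were exposed to compounds for 16 h at 37 C; after the beta-lactamase FRET read in the same wells, CellTiter-Glo was added and luminescence (intracellular ATP) read after 30 min at room temperature.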

Experiment [20] addresses Beta-2 adrenergic receptor (Homo sapiens) (UniProt P07550). Briefly: Adrenergic beta2 receptor (ADRB2) small molecule agonists, cell-based qHTS assay (AID 1963593).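 Further: CHO cells stably overexpressing human ADRB2.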 Summed up:
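CHO cells stably over-expressing ADRB2 were plated overnight at 37C, then dosed with compounds plus a stimulation mix containing 100uM IBMX and 25uM Ro-20-1724 for 0.5hr at room temperature. cAMP was measured by HTRF competition, 1hr.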
On the % scale 0 is the no-effect control and ±100 the full control effect.

Sequence of D(2) dopamine receptor (Homo sapiens) (P14416 whole entry, looked up): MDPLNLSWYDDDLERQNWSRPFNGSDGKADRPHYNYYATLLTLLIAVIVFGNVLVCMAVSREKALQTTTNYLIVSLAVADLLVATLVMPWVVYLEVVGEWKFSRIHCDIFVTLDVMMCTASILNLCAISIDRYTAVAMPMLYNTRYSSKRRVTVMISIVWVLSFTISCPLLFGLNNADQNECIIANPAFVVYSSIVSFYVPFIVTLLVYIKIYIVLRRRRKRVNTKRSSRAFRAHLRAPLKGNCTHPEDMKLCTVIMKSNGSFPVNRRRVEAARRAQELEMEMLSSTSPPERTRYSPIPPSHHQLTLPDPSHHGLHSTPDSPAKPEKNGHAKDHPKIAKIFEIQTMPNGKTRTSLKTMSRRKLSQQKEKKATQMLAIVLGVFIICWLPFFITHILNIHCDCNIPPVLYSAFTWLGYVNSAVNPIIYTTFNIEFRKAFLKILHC
Sequence of Muscarinic acetylcholine receptor M1 (Homo sapiens) (P11229 whole entry, looked up): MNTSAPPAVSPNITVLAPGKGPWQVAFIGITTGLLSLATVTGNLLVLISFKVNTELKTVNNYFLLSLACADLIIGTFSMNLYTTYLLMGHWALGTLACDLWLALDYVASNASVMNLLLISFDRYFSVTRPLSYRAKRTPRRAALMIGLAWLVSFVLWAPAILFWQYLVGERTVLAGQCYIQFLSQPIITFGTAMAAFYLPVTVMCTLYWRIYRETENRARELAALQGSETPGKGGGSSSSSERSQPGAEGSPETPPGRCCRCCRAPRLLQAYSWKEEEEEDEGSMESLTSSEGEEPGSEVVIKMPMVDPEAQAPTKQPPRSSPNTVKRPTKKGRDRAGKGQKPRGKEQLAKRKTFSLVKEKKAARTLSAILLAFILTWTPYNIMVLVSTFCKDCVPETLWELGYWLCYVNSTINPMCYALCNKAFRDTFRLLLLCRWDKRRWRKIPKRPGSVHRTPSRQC
Sequence of Gonadotropin-releasing hormone receptor (Homo sapiens) (P30968 whole entry, looked up): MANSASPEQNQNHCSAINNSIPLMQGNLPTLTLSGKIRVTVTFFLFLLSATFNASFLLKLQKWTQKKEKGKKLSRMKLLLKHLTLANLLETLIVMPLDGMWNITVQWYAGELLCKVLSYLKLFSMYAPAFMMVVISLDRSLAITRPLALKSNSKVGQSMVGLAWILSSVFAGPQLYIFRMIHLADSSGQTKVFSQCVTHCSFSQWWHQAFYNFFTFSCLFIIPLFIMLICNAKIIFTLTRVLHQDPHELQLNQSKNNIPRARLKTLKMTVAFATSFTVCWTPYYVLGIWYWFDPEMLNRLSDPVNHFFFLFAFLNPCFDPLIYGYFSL
Sequence of 5-hydroxytryptamine receptor 2A (Homo sapiens) (P28223 whole entry, looked up): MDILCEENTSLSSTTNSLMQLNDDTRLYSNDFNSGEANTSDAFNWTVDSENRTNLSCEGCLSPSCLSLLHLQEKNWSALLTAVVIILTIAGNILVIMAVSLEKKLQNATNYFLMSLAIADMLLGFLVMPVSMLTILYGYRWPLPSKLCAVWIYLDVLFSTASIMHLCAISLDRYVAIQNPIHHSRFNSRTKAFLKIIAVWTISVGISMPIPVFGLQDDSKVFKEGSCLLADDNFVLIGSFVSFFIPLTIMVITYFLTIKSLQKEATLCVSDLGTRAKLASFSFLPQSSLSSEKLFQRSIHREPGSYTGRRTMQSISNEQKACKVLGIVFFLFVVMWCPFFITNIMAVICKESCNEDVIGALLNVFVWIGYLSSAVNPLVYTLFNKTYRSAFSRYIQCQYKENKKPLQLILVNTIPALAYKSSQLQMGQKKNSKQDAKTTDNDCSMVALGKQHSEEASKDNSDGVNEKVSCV
Sequence of KiSS-1 receptor (Homo sapiens) (Q969F8 whole entry, looked up): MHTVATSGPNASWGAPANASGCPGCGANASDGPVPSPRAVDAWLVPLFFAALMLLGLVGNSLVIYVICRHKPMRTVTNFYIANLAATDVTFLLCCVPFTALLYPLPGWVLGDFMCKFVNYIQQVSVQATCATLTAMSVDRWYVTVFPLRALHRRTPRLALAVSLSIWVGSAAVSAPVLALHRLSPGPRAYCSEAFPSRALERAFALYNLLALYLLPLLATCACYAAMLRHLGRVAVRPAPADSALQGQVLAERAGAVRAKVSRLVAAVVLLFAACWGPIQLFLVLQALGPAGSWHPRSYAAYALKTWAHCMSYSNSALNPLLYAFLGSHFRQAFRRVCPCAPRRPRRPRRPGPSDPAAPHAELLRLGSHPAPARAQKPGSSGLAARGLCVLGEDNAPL
Sequence of Beta-2 adrenergic receptor (Homo sapiens) (P07550 whole entry, looked up): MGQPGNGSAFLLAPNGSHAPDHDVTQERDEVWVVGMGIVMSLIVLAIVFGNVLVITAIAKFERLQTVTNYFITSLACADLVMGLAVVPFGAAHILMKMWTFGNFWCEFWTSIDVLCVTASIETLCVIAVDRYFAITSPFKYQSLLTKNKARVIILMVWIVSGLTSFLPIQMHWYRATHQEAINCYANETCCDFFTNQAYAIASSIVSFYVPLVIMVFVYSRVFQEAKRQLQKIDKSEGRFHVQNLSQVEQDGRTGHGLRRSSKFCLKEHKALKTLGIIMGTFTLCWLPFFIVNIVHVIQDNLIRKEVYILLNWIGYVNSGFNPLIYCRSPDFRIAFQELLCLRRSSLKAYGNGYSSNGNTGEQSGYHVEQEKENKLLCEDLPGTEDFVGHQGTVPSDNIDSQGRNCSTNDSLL

Regarding `OCCCc1cccnc1`, the Potency entry in [1], in experiment [2], in [5], in experiment [6], in experiment [7] and in [8] was “inactive” in each case. Besides, the Potency result in experiment [9], in experiment [10], in [11], in experiment [12], in experiment [13] and in [14] was “inactive” throughout. The Potency entry in experiment [15], in [16] and in experiment [17] was “inactive” in each case. Further, the result in experiment [3] and in experiment [4] was inactive.
As to `O=C(/C=C/c1ccccc1)OC/C=C/c1ccccc1`, the Potency entry in experiment [1], in experiment [2], in [18], in experiment [5], in [6] and in [7] was “inactive” throughout. Moreover, the Potency entry in experiment [8], in [9], in [10], in experiment [13], in [14] and in experiment [15] was “inactive” throughout. Moreover, the Potency result in experiment [16] and in experiment [17] was “inactive” throughout. Moreover, the result in experiment [4] was inactive.
With `NS(=O)(=O)c1cc2c(cc1Cl)CN(C1CCCCC1)C2=O`, the Potency entry in [1], in experiment [2], in experiment [18], in experiment [5], in [6] and in [7] was “inactive” in each case. Moreover, the Potency result in experiment [19], in experiment [8], in [10], in experiment [11], in [12] and in experiment [15] was “inactive” throughout. Also, the Potency result in experiment [20], in [16] and in experiment [17] was “inactive” each time. In [3], the result was inactive.
For `CC(C)OC(=O)c1ccccc1`, the Potency entry in [1], in experiment [2], in experiment [18], in experiment [5], in experiment [6] and in [7] was “inactive” in each case. In addition, the Potency entry in experiment [19], in experiment [9], in experiment [10], in experiment [11], in experiment [13] and in [14] was “inactive” in each case. The Potency entry in experiment [15], in [16] and in [17] was “inactive” each time. For the same compound, the outcome in experiment [4] was inactive.
`O=C(O)c1cccc(-c2noc(-c3ccccc3F)n2)c1`: the Potency result in experiment [1], in [18], in experiment [5], in [10], in [11] and in experiment [12] was “inactive” each time. Further, the Potency result in experiment [15] and in experiment [16] was “inactive” each time. Besides, the outcome in experiment [3] and in experiment [4] was inactive. For the same compound, the Potency in [6] and in experiment [19] was 15.8 µM (active) in each case.
Take `CCCCC(=O)O[C@]1(C(=O)CO)[C@H](C)C[C@H]2[C@@H]3CCC4=CC(=O)C=C[C@]4(C)[C@@]3(F)[C@@H](O)C[C@@]21C`: the Potency result in experiment [1], in [2], in [18], in [6], in experiment [7] and in experiment [19] was “inactive” throughout. Moreover, the Potency entry in experiment [8], in experiment [9], in experiment [10], in experiment [11], in [12] and in [13] was “inactive” throughout. In addition, the Potency entry in experiment [14], in [15], in experiment [16] and in experiment [17] was “inactive” each time. Moreover, the result in experiment [3] was inactive.
On to `CN1CCN(c2c(F)cc3c(=O)c(C(=O)O)cn4c3c2OCN4C)CC1`, for which the activity, positive = activation in experiment [1] was -3.8% [at 19 µM]. Also, the activity change in experiment [2] is 0.0141% [at 11.8 µM, stronger effect = higher value]. The activation in [4] was -0.0119% [at 11.8 µM]; in experiment [18] it was 0.808% [at 13.5 µM]; in [5], -0.432% [at 13.6 µM]; in experiment [8], -0.645% [at 13.5 µM]; in experiment [10], -1.68% [at 15.9 µM]; in experiment [12], -0.139% [at 15.8 µM]. For the same compound, the activation in [16] was 11.6% [at 19 µM]. In [19], the activity change, negative = cytotoxicity is 0.627% [at 13.5 µM]. The activity, negative = inhibition in [9] was -5.02% [at 12.7 µM]. Besides, the activity change, negative = inhibition in experiment [14] was -9.33% [at 18.9 µM]; in experiment [15], 2.14% [at 19 µM]; in [17] it was 2.83% [at 18.9 µM]. The Potency result in [20] is “inactive”.
Regarding `CCCN(CCC)CCc1cccc2c1CC(=O)N2`, the Potency entry in [1], in experiment [2], in experiment [18], in experiment [5], in experiment [19] and in experiment [8] was “inactive” each time. The Potency entry in experiment [9], in [12], in experiment [13], in experiment [14], in [15] and in experiment [20] was “inactive” each time. Also, the Potency entry in experiment [17] is “inactive”. The outcome in experiment [3] and in [4] was inactive. The results for the Potency in experiment [10] and in experiment [16] were 16.9 µM (active) and 0.0619 µM (active), respectively.

(Values after PubChem BioAssay (Tox21).)
